# The OligoGym collection
# Assays:
# Test in all cases: pooled miR-30 sensor sort-seq; sequence = guide strand
# Details in all cases: shRNA
# [1] = target: CHMP2A
# [2] = target: CHID1
# [3] = target: CHRM2
# [4] = target: CIRBP
# [5] = target: CIR1
# [6] = target: CIAPIN1
# [7] = target: CLDN16
# [8] = target: CLN3
# [9] = target: CLEC9A
# [10] = target: CLN5
# [11] = target: CNOT1
# [12] = target: COL4A3BP
# [13] = target: COPS7A
# [14] = target: CPD
# [15] = target: CPEB3
# [16] = target: CPNE5
# Further: reference of the scale not given here.
sequence,measurement,setting,value
ATCATTCATCATCTCCTCCTTC,sensor-assay potency score (higher = more potent),[1],-0.0683
TAGTCGTAGGTCATGAGGCTGA,sensor-assay potency score (higher = more potent),[2],-0.661
TTCTTTATCCTGCTCTTGCTGG,sensor-assay potency score (higher = more potent),[3],-0.363
TAGTAGTCTCTGGAGCCTCCGT,sensor-assay potency score (higher = more potent),[4],-1.12
TTTTCTTCTCCAGTCGATCTAA,sensor-assay potency score (higher = more potent),[5],-0.412
TTTCGTTTCAGTGCAAACCCAC,sensor-assay potency score (higher = more potent),[5],-0.179
TCTCAGAGTGAACAAATCCAGA,sensor-assay potency score (higher = more potent),[6],-1.26
TACTTTGAGAAGACCTGCTCCA,sensor-assay potency score (higher = more potent),[4],0.53
TGTCTGACGACTTGCCTGCCTG,sensor-assay potency score (higher = more potent),[4],-1.09
TTGTTATCTACAGCTGTCTCTA,sensor-assay potency score (higher = more potent),[6],-0.353
AACTGTCGTAACTGTCTCTGTA,sensor-assay potency score (higher = more potent),[4],0.0143
TACTGCTTTCTGAAGTCTCAGT,sensor-assay potency score (higher = more potent),[5],-0.586
TGTGATCTGAACAAACAGCAGG,sensor-assay potency score (higher = more potent),[6],-0.776
TTTATTGTTACTCTCACTCTCA,sensor-assay potency score (higher = more potent),[5],0.426
TCTCTTCTTAGACTTGTCCTTC,sensor-assay potency score (higher = more potent),[5],-0.0367
TTCTCTTCTTAGACTTGTCCTT,sensor-assay potency score (higher = more potent),[5],-0.317
TTAGCGTCGTCAATGTTCTCAA,sensor-assay potency score (higher = more potent),[4],-0.0271
TTCTTCAGGACACACTCCCTTC,sensor-assay potency score (higher = more potent),[6],-0.89
TCAGAGATCTGTCCGTACTTTG,sensor-assay potency score (higher = more potent),[4],-1.1
TTAACATAAATGACAACAGGAC,sensor-assay potency score (higher = more potent),[6],-0.72
TTCAGAGATCTGTCCGTACTTT,sensor-assay potency score (higher = more potent),[4],0.15
TTCTTCATGAAGCTTTCTCTTC,sensor-assay potency score (higher = more potent),[5],-0.59
TGTCTTTCACAACCACCACTTC,sensor-assay potency score (higher = more potent),[4],-0.854
TCGTCAATGTTCTCAAAGGTGA,sensor-assay potency score (higher = more potent),[4],-0.799
TCCGTACTTTGAGAAGACCTGC,sensor-assay potency score (higher = more potent),[4],-0.634
TAACTGTCTCTGTAGGACCCGC,sensor-assay potency score (higher = more potent),[4],-0.935
TATAGTAGTCTCTGGAGCCTCC,sensor-assay potency score (higher = more potent),[4],-0.259
TGGTCTTTTGATACACAGCAGC,sensor-assay potency score (higher = more potent),[6],-1.52
TTCTTTAAGATATTGCTGCATC,sensor-assay potency score (higher = more potent),[5],-0.396
TTGTTCTTTAAGATATTGCTGC,sensor-assay potency score (higher = more potent),[5],-0.164
TTGACTTCTCTTTTTCCAGTTC,sensor-assay potency score (higher = more potent),[6],-0.361
TATCATATGATATTTTCTGTTC,sensor-assay potency score (higher = more potent),[5],-0.717
TAACTGTCGTAACTGTCTCTGT,sensor-assay potency score (higher = more potent),[4],0.0429
TAGACTTGTCCTTCTCTTCAGA,sensor-assay potency score (higher = more potent),[5],-0.159
TGGAGTAAACTAACAACTCTGA,sensor-assay potency score (higher = more potent),[6],-0.493
TAGCCACCACTCTGACTCCGGC,sensor-assay potency score (higher = more potent),[4],-0.921
TTTGTGTTTACTTCTGCTCTTC,sensor-assay potency score (higher = more potent),[5],0.203
TTGTGAGCCACTTGACTCGTGT,sensor-assay potency score (higher = more potent),[6],-0.0962
TAAGCTGCCTAGAAGAACCCAC,sensor-assay potency score (higher = more potent),[6],0.616
ATCCTTAGCGTCGTCAATGTTC,sensor-assay potency score (higher = more potent),[4],-1.29
TTAGATGCTGTCTTCACTTTGC,sensor-assay potency score (higher = more potent),[6],-0.0905
TAACGCTTGAAGCTTATCCACC,sensor-assay potency score (higher = more potent),[6],-1.25
TTGCCTGCCTGGTCTACTCGGA,sensor-assay potency score (higher = more potent),[4],-0.263
TTTACTTTTTCTCACGCCCTGC,sensor-assay potency score (higher = more potent),[7],-0.567
TTTCCCGATGTCCTCTTGTGGC,sensor-assay potency score (higher = more potent),[8],-1.44
TGGTCCAACAGAGGGAGCCGGG,sensor-assay potency score (higher = more potent),[8],-1.78
TTGGAAGACAGACATTTCTGGT,sensor-assay potency score (higher = more potent),[9],-0.439
TTGCAGTCAAATCGTGATGAGC,sensor-assay potency score (higher = more potent),[8],-1.19
TTAATCTTCCTCAAGCTGCCAG,sensor-assay potency score (higher = more potent),[9],0.401
TATAAAACAAATAGAACTGTTT,sensor-assay potency score (higher = more potent),[10],-0.137
AAATCGTGATGAGCTGTTGTGG,sensor-assay potency score (higher = more potent),[8],-0.817
AAGTAAACTACGACCAAGGGAA,sensor-assay potency score (higher = more potent),[8],-0.0602
TTGGATGAGTTTTTCTTGCTGC,sensor-assay potency score (higher = more potent),[9],0.744
AATCGTGATGAGCTGTTGTGGG,sensor-assay potency score (higher = more potent),[8],-0.0059
TTAAACAATTCTCTTGACTGGT,sensor-assay potency score (higher = more potent),[9],-0.125
ATGTTCTTGAACTCTGCTCCAA,sensor-assay potency score (higher = more potent),[10],-1.05
TTTGTAGCAGCGTGGAACCTTC,sensor-assay potency score (higher = more potent),[9],-0.937
ATAGTAACAACTTTCTCTGTTC,sensor-assay potency score (higher = more potent),[9],-0.226
TTGACAATAAGGATCAGGTTTT,sensor-assay potency score (higher = more potent),[10],-0.121
TACAGCATCTGGTACCAGCGGT,sensor-assay potency score (higher = more potent),[8],-0.527
TGTTTGTGCACAATCACTGCAT,sensor-assay potency score (higher = more potent),[10],0.594
AATCCCACTGACGAGAACCCGG,sensor-assay potency score (higher = more potent),[8],-0.766
TCGTGATGAGCTGTTGTGGGGG,sensor-assay potency score (higher = more potent),[8],-0.528
TTGTGGCTAAGGATGTCGTGGG,sensor-assay potency score (higher = more potent),[8],-0.303
TGTTCTTGAACTCTGCTCCAAA,sensor-assay potency score (higher = more potent),[10],-0.828
TCAAATCGTGATGAGCTGTTGT,sensor-assay potency score (higher = more potent),[8],0.182
AAGACCACACCACACAGGCTGG,sensor-assay potency score (higher = more potent),[8],-1.35
ATCGTGATGAGCTGTTGTGGGG,sensor-assay potency score (higher = more potent),[8],-0.665
TGAGCAACAAGAAATAGCTGGC,sensor-assay potency score (higher = more potent),[8],0.625
TTTAACTTTATGCACCAAGGAA,sensor-assay potency score (higher = more potent),[10],-0.689
TTGCCAGTTAATGTACTTCTGA,sensor-assay potency score (higher = more potent),[10],-0.714
GTGAGCAACAAGAAATAGCTGG,sensor-assay potency score (higher = more potent),[8],-0.754
AACAATTTGATGACGAGTGTGG,sensor-assay potency score (higher = more potent),[8],0.272
CAGAGTTGCAGTCAAATCGTGA,sensor-assay potency score (higher = more potent),[8],-1.16
AACACTGTCCACCTTTCCCGAA,sensor-assay potency score (higher = more potent),[8],-1.44
TACATAACTGATATGAACCATA,sensor-assay potency score (higher = more potent),[10],-0.617
TGGTACAGCATCTGGTACCAGC,sensor-assay potency score (higher = more potent),[8],-1.94
TAGAGACAGAGTTGCAGTCAAA,sensor-assay potency score (higher = more potent),[8],-1.26
TGACTCAGGGAAGTGTTCCAGA,sensor-assay potency score (higher = more potent),[8],-0.693
TCTGCCAGCAGGAACACCAGGT,sensor-assay potency score (higher = more potent),[8],0.0628
TTGAACACTGTCCACCTTTCCC,sensor-assay potency score (higher = more potent),[8],-0.845
TTGTGGAAGGTGTTCACGTAGG,sensor-assay potency score (higher = more potent),[8],-0.371
TTAACTTTATGCACCAAGGAAG,sensor-assay potency score (higher = more potent),[10],-0.963
TTTTCTTGCTGCTGCATCGCAA,sensor-assay potency score (higher = more potent),[9],-0.454
TTATATGTAACTCTTTATCAGG,sensor-assay potency score (higher = more potent),[11],-0.895
TAACTTTAAGTCATGCTCCTGA,sensor-assay potency score (higher = more potent),[11],0.328
TATCTTGTCTGTCAAGAGCAGC,sensor-assay potency score (higher = more potent),[12],-1.23
TAGTGTGACAGGATTCTAGGAT,sensor-assay potency score (higher = more potent),[13],0.596
TTGGAACACAGCATCATCTGGT,sensor-assay potency score (higher = more potent),[14],0.644
TAATATAACATTAACAACTTGG,sensor-assay potency score (higher = more potent),[15],0.134
TTTGTTTGTAAATAGTTCCAGT,sensor-assay potency score (higher = more potent),[14],0.147
TTTTGCTACATCTGCCACCTAC,sensor-assay potency score (higher = more potent),[15],-0.378
TTGATTCATTGTTTGAATCTGT,sensor-assay potency score (higher = more potent),[14],0.522
TTGATTGAGCAGATGCACCAAA,sensor-assay potency score (higher = more potent),[14],-0.419
TTGGTCAGGGATCTCTGCCAGC,sensor-assay potency score (higher = more potent),[16],-1.14
TAGAGTAGCGTTCTACTCGTTC,sensor-assay potency score (higher = more potent),[15],-0.216
TTGCGTAGGATCTGTGATCTGA,sensor-assay potency score (higher = more potent),[14],1.11
TTGAAGAATATCCTACACCTAG,sensor-assay potency score (higher = more potent),[15],-0.344
TTGACAGTCACATTCTTGGTAA,sensor-assay potency score (higher = more potent),[14],-0.225
TTTATTGCATGCAGCAACCTGA,sensor-assay potency score (higher = more potent),[15],-0.657
TTAGGTATAGCAACTGTGCTAG,sensor-assay potency score (higher = more potent),[14],0.733
TTCAACAGCAGTTCTCTTCCAA,sensor-assay potency score (higher = more potent),[14],0.56
TATTCTTGCAAGGTCTACCTTG,sensor-assay potency score (higher = more potent),[14],-0.366
TTTGTTGGAACACAGCATCATC,sensor-assay potency score (higher = more potent),[14],-1.01
TTGTAAATAGTTCCAGTCCTGC,sensor-assay potency score (higher = more potent),[14],-0.512
TATAACATTAACAACTTGGGGG,sensor-assay potency score (higher = more potent),[15],0.19
TTACACTTATTGAATCTCCTTC,sensor-assay potency score (higher = more potent),[14],0.411
TTGAAGTACAGTCTTTCTCTTG,sensor-assay potency score (higher = more potent),[14],-0.337
ATAGGTGACACTATAATCCTTC,sensor-assay potency score (higher = more potent),[14],0.621
TTAGGATACATATTCTTGCAAG,sensor-assay potency score (higher = more potent),[14],-0.612
TATTTGTGAAGTCTGTATCCAA,sensor-assay potency score (higher = more potent),[14],0.0284
TTCCATCTGCATCTTGTCCGGG,sensor-assay potency score (higher = more potent),[15],0.148
TTTCACTCCAATGTGAACCTTT,sensor-assay potency score (higher = more potent),[14],0.41
TAATCCACAATGAACTTGCGCA,sensor-assay potency score (higher = more potent),[16],-0.151
TTGCAGGTCAGAACACCTCTGT,sensor-assay potency score (higher = more potent),[15],0.0399
TTGAAAACAAACTATAGCTTGA,sensor-assay potency score (higher = more potent),[15],0.15
TTCATTAGGATACATATTCTTG,sensor-assay potency score (higher = more potent),[14],-0.698
TTTTGCTTGGTACTTATGCTGG,sensor-assay potency score (higher = more potent),[14],-0.405
TTAGTGATCTTCGATTCTGTTC,sensor-assay potency score (higher = more potent),[14],-0.307
TTTGTAAGTAGTCACTGGGTGA,sensor-assay potency score (higher = more potent),[14],-0.0209
